In the supplement of paper PMC11732987, “Enantioselective OTUD7B fragment discovery through chemoproteomics screening and high-throughput optimisation” (Communications Chemistry, 2025):

Tests used:
Assay in all cases: log2 ratio of Biotin-Ahx-Ub-VS probe labelling (fragment/DMSO); higher = less target engagement (more negative = stronger competition), active = hit call of the paper (q ≤ 0.05, log2 ratio ≤ -1)
Details in all cases: compound concentration: 200 uM; treatment time: 3 h
[1] = target: T1, USP42 (UniProt Q9H9J4)
T1 sequence (whole entry): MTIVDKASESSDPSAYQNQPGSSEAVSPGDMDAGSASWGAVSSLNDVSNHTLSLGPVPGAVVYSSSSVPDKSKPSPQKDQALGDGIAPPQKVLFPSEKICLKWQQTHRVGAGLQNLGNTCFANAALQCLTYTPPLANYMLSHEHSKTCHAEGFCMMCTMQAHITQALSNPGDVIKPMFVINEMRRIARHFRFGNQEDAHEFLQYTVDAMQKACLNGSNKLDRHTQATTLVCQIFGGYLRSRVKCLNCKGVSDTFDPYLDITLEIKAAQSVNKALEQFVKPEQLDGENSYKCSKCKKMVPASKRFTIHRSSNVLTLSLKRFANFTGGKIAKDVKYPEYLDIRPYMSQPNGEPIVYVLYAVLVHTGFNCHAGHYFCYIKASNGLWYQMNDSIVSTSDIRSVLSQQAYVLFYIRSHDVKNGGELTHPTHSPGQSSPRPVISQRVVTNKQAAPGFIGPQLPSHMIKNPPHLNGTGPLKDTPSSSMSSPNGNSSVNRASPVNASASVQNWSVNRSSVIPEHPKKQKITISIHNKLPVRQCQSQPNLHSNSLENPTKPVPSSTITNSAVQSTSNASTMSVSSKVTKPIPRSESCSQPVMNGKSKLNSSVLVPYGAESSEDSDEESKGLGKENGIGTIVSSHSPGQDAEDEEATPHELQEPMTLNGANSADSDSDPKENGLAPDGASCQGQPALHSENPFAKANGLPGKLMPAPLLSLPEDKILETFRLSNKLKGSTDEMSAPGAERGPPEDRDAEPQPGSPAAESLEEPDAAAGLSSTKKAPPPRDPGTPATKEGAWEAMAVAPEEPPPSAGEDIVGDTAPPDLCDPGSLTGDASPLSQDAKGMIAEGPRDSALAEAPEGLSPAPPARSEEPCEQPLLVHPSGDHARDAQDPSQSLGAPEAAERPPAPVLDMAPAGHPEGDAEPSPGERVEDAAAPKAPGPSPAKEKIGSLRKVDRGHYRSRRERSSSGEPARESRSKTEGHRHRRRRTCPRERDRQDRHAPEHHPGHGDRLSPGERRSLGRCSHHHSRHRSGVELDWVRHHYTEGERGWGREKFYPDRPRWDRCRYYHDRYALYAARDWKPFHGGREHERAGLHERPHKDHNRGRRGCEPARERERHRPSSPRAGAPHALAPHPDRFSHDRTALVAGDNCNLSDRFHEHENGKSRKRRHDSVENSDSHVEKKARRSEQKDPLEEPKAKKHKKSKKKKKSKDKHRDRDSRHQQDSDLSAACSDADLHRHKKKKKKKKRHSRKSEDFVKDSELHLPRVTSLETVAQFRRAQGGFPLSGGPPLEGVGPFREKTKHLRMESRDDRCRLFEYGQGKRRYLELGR
How it was run: (§1)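 Labelling with Biotin-Ahx-Ub-VS (0.5 µM final, 1 h) followed a 3 h triplicate treatment of HEK293T lysate (495 µg per sample, Tris/CHAPS/IGEPAL buffer with protease inhibitors) with fragment at 200 µM or vehicle. Labelled DUBs were NeutrAvidin-enriched, digested with LysC and trypsin, and run by diaPASEF LC-MS/MS. The values, average log2 fragment/vehicle ratios by unpaired t-test, come from global-median-normalised Spectronaut label-free quantities. Proteins with ≥2 unique peptides were used.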

[2] = target: USP46 (UniProt P62068)
USP46, sequence (P62068 whole entry): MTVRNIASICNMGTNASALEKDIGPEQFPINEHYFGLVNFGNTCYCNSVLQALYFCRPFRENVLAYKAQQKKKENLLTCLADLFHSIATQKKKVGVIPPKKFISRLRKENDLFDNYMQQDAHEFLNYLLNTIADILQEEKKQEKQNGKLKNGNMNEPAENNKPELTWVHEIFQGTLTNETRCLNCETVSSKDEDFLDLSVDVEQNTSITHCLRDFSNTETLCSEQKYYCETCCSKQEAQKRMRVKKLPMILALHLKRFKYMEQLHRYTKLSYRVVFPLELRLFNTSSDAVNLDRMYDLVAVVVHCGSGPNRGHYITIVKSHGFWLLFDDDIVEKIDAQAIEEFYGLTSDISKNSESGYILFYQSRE
How it was run: as §1

[3] = target: T2, USP47 (UniProt Q96K76)
T2 sequence (whole entry): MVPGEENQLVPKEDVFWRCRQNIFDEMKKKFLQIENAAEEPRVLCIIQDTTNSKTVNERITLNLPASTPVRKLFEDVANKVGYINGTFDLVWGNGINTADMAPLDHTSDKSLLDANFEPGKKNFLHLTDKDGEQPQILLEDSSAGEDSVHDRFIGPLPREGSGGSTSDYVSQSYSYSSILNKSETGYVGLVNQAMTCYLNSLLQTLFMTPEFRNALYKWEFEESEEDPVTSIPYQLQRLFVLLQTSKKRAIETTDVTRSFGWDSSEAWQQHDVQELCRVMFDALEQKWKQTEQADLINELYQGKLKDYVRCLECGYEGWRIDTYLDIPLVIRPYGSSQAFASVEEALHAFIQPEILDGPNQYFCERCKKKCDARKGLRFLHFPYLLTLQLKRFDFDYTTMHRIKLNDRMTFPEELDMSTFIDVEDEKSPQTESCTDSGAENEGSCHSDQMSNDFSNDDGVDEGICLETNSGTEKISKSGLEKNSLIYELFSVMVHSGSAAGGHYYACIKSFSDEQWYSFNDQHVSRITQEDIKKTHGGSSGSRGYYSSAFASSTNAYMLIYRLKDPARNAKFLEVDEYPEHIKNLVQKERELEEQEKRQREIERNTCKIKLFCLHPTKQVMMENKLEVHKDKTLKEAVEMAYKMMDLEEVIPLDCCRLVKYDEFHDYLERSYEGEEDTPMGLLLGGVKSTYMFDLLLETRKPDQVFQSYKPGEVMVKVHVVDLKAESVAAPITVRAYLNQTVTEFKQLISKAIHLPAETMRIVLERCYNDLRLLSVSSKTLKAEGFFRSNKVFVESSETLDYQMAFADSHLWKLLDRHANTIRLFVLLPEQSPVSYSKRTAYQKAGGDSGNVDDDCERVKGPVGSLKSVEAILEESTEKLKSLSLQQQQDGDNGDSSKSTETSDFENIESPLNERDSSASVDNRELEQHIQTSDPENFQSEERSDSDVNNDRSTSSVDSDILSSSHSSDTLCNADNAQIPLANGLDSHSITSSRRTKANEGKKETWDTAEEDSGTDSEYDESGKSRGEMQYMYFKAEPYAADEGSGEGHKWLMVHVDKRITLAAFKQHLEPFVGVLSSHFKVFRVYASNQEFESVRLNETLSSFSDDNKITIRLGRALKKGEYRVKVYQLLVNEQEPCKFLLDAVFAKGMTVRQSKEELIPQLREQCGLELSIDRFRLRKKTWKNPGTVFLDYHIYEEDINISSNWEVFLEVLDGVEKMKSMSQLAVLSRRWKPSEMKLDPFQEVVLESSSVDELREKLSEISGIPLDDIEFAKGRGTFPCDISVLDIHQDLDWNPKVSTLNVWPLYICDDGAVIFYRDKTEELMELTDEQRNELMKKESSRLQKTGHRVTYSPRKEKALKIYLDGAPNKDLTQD
How it was run: as §1

[4] = target: T3, USP48 (UniProt Q86UV5)
T3 sequence (whole entry): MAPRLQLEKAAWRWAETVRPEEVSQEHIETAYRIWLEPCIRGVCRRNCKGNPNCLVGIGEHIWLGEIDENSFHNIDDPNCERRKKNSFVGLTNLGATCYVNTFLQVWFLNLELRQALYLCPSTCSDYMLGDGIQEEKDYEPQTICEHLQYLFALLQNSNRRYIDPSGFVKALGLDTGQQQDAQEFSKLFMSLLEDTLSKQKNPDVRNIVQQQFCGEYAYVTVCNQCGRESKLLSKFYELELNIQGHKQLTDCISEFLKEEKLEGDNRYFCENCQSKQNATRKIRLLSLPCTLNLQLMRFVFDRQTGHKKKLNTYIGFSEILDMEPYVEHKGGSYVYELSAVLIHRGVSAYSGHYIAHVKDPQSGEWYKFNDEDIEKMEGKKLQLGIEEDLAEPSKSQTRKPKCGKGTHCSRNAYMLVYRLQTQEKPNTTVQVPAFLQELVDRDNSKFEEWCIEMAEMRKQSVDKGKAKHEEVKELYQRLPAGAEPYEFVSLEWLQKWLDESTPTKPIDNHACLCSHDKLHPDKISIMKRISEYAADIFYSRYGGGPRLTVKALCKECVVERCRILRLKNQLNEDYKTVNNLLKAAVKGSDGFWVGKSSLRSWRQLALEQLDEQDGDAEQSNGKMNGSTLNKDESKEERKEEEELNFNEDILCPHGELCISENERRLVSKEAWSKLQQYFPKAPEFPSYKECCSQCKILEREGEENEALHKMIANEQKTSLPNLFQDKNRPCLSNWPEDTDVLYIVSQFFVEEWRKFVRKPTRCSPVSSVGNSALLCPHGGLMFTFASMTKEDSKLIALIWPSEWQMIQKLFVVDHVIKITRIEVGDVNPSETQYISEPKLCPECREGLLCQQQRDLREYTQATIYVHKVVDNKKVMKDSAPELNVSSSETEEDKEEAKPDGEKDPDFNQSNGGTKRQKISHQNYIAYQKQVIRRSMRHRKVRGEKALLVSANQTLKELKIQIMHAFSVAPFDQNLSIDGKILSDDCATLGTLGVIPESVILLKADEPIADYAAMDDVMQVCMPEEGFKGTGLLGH
How it was run: as §1

[5] = target: T4, USP5 (UniProt P45974)
T4 sequence (whole entry): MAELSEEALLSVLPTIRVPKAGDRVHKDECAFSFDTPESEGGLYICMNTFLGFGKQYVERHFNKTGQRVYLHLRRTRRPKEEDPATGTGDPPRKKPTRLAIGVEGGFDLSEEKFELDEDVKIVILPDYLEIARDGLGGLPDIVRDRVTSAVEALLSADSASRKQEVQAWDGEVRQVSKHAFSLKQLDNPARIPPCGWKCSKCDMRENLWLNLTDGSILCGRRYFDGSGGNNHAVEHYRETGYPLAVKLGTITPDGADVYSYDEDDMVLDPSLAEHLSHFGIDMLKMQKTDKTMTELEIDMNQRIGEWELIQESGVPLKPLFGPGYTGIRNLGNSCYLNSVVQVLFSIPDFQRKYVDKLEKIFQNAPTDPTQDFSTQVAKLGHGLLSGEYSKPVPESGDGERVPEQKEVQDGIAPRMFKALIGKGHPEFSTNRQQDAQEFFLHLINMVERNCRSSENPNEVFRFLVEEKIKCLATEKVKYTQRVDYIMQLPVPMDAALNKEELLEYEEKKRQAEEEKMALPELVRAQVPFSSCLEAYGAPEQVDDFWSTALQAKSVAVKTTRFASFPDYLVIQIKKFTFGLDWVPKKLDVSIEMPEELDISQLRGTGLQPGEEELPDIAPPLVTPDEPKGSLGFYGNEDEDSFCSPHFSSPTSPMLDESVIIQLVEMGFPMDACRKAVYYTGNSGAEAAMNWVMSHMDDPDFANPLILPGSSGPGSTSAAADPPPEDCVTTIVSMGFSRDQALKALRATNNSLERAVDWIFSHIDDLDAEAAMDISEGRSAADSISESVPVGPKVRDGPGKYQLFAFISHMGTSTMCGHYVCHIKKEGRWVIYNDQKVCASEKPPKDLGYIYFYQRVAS
How it was run: as §1

[6] = target: USP54 (UniProt Q70EL1)
USP54, sequence (Q70EL1 whole entry): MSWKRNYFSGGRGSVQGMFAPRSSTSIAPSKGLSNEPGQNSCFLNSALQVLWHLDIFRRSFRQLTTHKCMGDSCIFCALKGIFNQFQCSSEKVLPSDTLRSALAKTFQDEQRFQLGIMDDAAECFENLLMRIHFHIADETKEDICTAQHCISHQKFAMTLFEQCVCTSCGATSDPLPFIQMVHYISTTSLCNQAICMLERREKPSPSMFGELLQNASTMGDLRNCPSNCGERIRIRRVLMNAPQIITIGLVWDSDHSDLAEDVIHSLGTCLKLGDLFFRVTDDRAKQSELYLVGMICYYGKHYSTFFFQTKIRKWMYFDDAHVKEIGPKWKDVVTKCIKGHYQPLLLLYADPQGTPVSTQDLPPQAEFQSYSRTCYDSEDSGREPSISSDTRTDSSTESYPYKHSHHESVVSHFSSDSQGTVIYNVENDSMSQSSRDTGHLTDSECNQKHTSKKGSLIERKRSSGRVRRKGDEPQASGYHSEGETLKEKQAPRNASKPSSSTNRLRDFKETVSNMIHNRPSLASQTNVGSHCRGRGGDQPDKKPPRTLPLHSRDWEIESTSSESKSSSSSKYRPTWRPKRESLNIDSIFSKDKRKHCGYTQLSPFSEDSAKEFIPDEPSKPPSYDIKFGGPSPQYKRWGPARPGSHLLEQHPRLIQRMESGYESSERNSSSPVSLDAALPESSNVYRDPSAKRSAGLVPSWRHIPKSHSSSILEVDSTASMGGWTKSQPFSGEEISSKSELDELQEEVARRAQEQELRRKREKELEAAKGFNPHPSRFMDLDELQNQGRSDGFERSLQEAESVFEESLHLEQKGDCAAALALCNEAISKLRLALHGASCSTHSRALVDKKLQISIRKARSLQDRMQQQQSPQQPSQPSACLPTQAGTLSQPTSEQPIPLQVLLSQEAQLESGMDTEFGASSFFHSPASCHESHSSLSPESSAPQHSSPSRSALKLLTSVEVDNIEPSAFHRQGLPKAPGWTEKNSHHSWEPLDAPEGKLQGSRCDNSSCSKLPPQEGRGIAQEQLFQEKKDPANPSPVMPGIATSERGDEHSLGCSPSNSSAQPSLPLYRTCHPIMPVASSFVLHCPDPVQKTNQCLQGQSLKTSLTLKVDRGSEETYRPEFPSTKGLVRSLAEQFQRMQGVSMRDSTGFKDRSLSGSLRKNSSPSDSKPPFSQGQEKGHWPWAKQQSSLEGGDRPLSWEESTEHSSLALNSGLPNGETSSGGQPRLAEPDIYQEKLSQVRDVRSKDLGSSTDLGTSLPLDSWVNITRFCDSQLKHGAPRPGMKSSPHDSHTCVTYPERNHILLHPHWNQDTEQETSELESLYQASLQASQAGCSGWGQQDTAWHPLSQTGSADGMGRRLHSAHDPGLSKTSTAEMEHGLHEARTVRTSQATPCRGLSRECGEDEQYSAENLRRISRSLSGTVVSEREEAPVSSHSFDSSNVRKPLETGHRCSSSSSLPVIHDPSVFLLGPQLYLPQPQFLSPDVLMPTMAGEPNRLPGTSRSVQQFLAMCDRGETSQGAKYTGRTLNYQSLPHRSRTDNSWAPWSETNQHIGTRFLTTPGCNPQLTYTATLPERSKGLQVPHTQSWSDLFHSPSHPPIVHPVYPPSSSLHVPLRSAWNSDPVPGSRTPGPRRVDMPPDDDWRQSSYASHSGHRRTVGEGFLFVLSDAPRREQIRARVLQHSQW
How it was run: as §1

[7] = target: USP7 (UniProt Q93009)
USP7, sequence (Q93009 whole entry, looked up): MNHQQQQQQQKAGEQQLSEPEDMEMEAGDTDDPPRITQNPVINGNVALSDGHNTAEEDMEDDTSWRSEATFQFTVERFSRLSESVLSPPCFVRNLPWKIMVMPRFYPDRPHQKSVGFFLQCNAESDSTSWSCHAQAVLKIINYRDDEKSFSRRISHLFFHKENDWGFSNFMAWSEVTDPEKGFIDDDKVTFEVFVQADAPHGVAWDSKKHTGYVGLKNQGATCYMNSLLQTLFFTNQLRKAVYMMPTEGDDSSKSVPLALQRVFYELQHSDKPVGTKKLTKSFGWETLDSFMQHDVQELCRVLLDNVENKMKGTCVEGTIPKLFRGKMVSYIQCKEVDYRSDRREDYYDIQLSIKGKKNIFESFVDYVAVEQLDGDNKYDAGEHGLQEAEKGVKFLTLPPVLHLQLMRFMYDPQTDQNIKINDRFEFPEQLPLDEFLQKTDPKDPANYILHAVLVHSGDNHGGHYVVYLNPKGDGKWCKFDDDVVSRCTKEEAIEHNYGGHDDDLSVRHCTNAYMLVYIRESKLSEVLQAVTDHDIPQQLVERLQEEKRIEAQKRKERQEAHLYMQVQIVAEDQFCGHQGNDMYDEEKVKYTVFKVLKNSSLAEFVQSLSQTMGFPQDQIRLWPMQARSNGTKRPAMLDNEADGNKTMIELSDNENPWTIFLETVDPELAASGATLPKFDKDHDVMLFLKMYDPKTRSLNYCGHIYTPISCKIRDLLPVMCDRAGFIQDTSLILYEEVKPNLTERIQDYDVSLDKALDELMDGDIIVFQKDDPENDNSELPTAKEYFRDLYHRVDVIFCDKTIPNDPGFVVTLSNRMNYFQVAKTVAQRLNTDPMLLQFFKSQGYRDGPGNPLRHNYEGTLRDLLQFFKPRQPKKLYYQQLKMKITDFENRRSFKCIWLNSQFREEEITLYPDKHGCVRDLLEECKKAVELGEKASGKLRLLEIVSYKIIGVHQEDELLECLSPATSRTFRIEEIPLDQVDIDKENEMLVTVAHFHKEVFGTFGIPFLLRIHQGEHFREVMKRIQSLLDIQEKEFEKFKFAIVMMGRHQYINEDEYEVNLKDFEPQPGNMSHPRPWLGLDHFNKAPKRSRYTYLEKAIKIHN
How it was run: as §1

[8] = target: T5, USP8 (UniProt P40818)
T5 sequence (whole entry): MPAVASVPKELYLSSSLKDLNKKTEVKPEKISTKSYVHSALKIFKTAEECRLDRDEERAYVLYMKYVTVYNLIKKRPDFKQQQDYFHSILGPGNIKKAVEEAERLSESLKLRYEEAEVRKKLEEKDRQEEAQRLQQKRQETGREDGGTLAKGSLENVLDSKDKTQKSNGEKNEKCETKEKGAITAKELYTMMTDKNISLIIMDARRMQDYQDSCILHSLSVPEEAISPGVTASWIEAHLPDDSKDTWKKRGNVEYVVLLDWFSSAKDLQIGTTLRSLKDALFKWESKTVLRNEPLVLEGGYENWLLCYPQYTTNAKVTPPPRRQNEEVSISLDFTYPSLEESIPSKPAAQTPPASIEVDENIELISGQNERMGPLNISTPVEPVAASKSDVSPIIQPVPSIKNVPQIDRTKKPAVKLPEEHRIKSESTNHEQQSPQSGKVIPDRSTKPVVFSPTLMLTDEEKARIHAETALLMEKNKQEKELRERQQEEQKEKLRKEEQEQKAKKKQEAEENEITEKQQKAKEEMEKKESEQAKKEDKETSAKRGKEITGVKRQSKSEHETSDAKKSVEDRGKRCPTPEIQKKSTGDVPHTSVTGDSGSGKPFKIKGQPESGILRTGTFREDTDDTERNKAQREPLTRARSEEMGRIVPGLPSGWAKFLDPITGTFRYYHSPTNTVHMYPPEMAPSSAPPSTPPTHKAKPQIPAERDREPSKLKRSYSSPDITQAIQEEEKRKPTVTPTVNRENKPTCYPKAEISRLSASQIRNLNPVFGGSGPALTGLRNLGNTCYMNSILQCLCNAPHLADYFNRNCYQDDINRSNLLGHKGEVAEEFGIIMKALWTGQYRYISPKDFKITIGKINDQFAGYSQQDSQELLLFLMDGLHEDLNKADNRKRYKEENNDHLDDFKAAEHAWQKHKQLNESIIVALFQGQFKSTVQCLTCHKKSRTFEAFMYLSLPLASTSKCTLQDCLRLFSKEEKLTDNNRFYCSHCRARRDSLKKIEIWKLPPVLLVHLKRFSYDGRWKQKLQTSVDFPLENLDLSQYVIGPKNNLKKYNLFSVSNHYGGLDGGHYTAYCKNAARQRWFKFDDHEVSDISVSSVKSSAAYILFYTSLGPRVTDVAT
How it was run: as §1

[9] = target: USP9X (UniProt Q93008)
How it was run: as §1

[10] = target: UniProt O00487
UniProt O00487, sequence (O00487 whole entry): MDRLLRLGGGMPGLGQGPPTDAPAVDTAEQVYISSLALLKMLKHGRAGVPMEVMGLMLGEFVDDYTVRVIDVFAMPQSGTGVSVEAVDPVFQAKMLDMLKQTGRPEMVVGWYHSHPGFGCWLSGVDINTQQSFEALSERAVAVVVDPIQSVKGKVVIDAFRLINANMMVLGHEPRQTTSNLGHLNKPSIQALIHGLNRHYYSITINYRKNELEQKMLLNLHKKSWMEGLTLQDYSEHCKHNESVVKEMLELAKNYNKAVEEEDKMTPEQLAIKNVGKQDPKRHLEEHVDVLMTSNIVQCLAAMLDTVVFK
How it was run: as §1

Measured: log2 ratio of Biotin-Ahx-Ub-VS probe labelling

N#Cc1ccc(CNC(=O)CCl)cc1
inactive: [1] 0.0438 | [2] 0.111 | [3] 0.323 | [4] -0.167 | [5] 0.0355 | [6] 0.446 | [7] -0.073 | [8] -0.338 | [9] -0.0142 | [10] -0.00705
